uPA generation = cell surface uPA generation inhibition; cell surface uPA generation assay, qHTS; Potency, µM (series often up to 38.3 µM), without a hit: at the highest dose activity change, negative = inhibition, most hits filed as inhibitors; 330,000 tested, 0.31% active; active = well fitted inhibition curve with a large enough effect; inconclusive = small, poorly fitted or top-dose-only effect; inactive = no such curve, though single readings can be large or run the other way; tested in mouse RAW 264.7 cells; also: potency is read from the fitted curve at half-maximal effect; % is scaled to controls: 0 for no effect and ±100 for the full control effect; nearly all actives have a fitted effect of over 55% in size
RGS4 inh = human RGS4 inhibition. Transcreener GDP fluorescence polarization, RGS4-accelerated GTP hydrolysis. P49798. Potency, µM (top dose mostly 114 µM), for inactives: top-dose activity change, negative = inhibition, most hits filed as inhibitors. 390,000 tested, 0.039% active; active = well fitted inhibition curve with a large enough effect; inconclusive = small, poorly fitted or top-dose-only effect; inactive = no such curve, though single readings can be large or run the other way; also: potency is read from the fitted curve at half-maximal effect; % is scaled to controls: 0 for no effect and ±100 for the full control effect; nearly all actives have a fitted effect of over 75% in size
Target sequence (P49798 whole entry, looked up): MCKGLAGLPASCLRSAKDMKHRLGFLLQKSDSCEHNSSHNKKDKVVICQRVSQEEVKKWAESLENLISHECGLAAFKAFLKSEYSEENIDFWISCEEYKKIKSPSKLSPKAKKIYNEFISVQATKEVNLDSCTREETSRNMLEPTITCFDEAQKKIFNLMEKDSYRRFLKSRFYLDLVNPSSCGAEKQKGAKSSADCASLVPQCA
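MLSMR compounds (23 nl, pin-transferred) preincubated 10 min at room temperature with a 500nM (2x) first reagent, then RGS4 at 900nM (2x) plus Transcreener GDP mix added; fluorescence polarization (620/688 nm) read before and after 90 min at 30 °C.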
DRD3 agonist = activates the human D3 dopamine receptor; P35462; D3R DiscoveRx beta-arrestin cells, luminescence, 90 min; max activation, %; 410,000 tested, 0.58% active; in the data active = max activation above about 30%; also: 0% is about no effect
Target sequence (P35462 whole entry, looked up): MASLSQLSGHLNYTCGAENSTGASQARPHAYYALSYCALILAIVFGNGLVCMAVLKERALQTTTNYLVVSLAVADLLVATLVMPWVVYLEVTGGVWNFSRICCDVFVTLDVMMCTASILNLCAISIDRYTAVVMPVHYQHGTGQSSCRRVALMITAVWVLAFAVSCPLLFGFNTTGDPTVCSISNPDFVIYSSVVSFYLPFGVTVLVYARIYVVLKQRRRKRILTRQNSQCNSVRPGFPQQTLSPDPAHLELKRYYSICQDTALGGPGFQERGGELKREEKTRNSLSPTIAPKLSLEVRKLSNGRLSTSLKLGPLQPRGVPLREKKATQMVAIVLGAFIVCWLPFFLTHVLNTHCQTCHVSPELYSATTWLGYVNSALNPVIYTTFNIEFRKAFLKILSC
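Cells at 1500/well, incubated overnight, then treated with pinned compounds (dopamine as control) for 90 min at 37 degrees C. DiscoveRx reagent added for 30 - 60 minutes at room temperature; luminescence read.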
D3 antag = antagonists of human D3 dopamine receptor; P35462; D3R cells, DiscoveRx beta-arrestin luminescence, antagonist mode; hits give low values; max response, negative = inhibition, %; 360,000 tested, 2.5% active; AID 652054; in the data active = max response below about -50%; inconclusive = no clear call, values can overlap the other calls; also: % is scaled to controls: 0 for no effect and ±100 for the full control effect
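Cells plated overnight at 1500 cells/well, then exposed to library compounds with dopamine controls for 90 minutes at 37 degrees C. DiscoveRx reagent added for 30–60 minutes at room temperature; luminescence read, quantitative HTS format.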
* hit, by the source's call; ? = inconclusive; · = no result given; ! = not active in a repeat; [ ] = remark or other dose. Only some compounds are listed: those with a hit (about 3.1% of all), similar ones and a draw of the others.

SMILES	uPA generation	RGS4 inh	DRD3 agonist	D3 antag
Cc1cc(CC(C)CC(C)(C)C)n(O)c(=O)c1 (configuration not stated) (tested in a mixture with another compound)	·	·	8.0	·
Cc1cc(F)ccc1-c1cc(C(=O)NCc2cc(C(F)(F)F)cc(C(F)(F)F)c2)[nH]n1	·	·	-0.1	-8.3
S=C(NCCCN1CCOCC1)N(Cc1ccccc1)Cc1ccccc1	-16.3%	-7.6%	-2.3	-93.1*
CCN(CC)S(=O)(=O)c1cc(-c2onc(C)c2C)ccc1OC	·	-14.1%	16.8	·
Cc1ccn2c(NCc3ccccc3)c(-c3cccc(SC4CCCCC4)c3)nc2c1	-9.0%	-14.7%	41.3*!	103.3
O=C(CSc1nc2cc(Cl)ccc2s1)NC1CCCc2ccccc21 (configuration not stated)	19.5%	-1.1%	32.6*	9.3
CCC(C(=O)NCCc1ccc(C)cc1)n1nc(C)c2c(C)n(-c3ccccc3)nc2c1=O (configuration not stated)	8.4%	-12.3%	-11.1	-78.8*
Cc1ccccc1NC(=O)CSc1nc(-c2ccccc2)cn1-c1ccccc1F	·	-49.2%	-5.1	·
CCN(CC)S(=O)(=O)c1cccc(C(=O)Oc2cccnc2)c1	-6.6%	2.9%	-4.9	-53.1*
COc1cc(S(=O)(=O)N2CCOCC2)ccc1NC(=O)COC(=O)CC12CC3CC(CC(C3)C1)C2	-4.7%	-9.0%	-5.6	-52.7*
Cc1ccc2c(C)ccc(O)c2n1	-4.9%	20.4%	-7.5	-78.6*
COc1ccc(C(=O)Nc2ccc(S(=O)(=O)N3CCOCC3)cc2)cc1[N+](=O)[O-]	-1.7%	-9.1%	0.6	-12.1
C=CCc1ccc(OCCCCN2CC(C)OC(C)C2)c(OC)c1 (configuration not stated)	0.4%	2.5%	-5.8	-68.7*
CCc1nc(-c2ccc(C)c(S(=O)(=O)N3CCN(c4ccc(C(C)=O)cc4)CC3)c2)no1	·	15.8%	1.0	·
CCN(CCO)Cc1csc2cc(C)ccc12	-5.0%	7.5%	-37.9	-6.2
COc1ccc(-n2c(SC(C)C(=O)Nc3ncc(Cl)cc3Cl)nc3ccccc32)cc1 (configuration not stated)	?	-2.5%	35.8*	17.3
O=[N+]([O-])c1ccc(S(=O)(=O)NCC(c2cccnc2)N2CCc3ccccc3C2)cc1 (configuration not stated)	-1.1%	-13.7%	-3.6	3.4
N#CC(C#N)=c1ccc2c(c1)NC1(CCCCC1)N=2	-4.5%	?	-22.0	-77.9*
CC1CCN(CCCNC(=O)c2coc3nc4ccccc4nc23)CC1	-5.1%	-3.9%	-0.9	-77.8*
CC(=C/c1ccccc1)/C=N/Nc1nc(N2CCCCC2)nc(N2CCCCC2)n1	0.9%	-8.0%	32.3*	14.7
COC(=O)N1C(=O)[C@@](c2ccccc2)(C2CCCCC2)N1C(=O)OC	8.91µM*	-20.9%	-13.9	-54.2*
COCCCNCCCCOc1c(Cl)cc(C)cc1Br	0.0%	-11.3%	-9.9	-76.9*
Cc1oc(-c2ccccc2)cc1C(=O)NC1CCN(Cc2ccccc2)CC1	11.2%	3.7%	-45.9	-81.9*
C1=CCC(CN2CCNCC2)CC1 (configuration not stated)	0.9%	-7.5%	1.4	-3.7
O=C1C=C(c2cccc3c2Oc2ccccc2S3)C[C@@H](c2ccc(Cl)cc2)C1	13.5%	-4.4%	7.5	16.1
SMILES	uPA generation	RGS4 inh	DRD3 agonist	D3 antag
CCOc1ccc(C(=O)NCC(c2ccc3c(c2)OCO3)N2CCN(C)CC2)cc1 (configuration not stated)	·	11.7%	-6.0	·
CCC(C)c1ccc(OCCCCN2CCOCC2)cc1 (configuration not stated)	4.2%	16.6%	-6.1	-64.6*
CN(CC(=O)Nc1ccccc1Cl)C(=O)COC(=O)c1nc(Cl)c(Cl)c(Cl)c1Cl	-28.5%	-4.3%	-6.1	-67.1*
O=C(NCc1cc(C(F)(F)F)ccc1Cl)c1cccc2c1C(=O)c1ccc(N3CCC(Cc4ccccc4)CC3)cc1S2(=O)=O	2.0%	-6.5%	46.5*	5.3
CC(=O)c1ccc(NC(=O)CSc2nc(-c3ccccc3C)nc3c2c(=O)n(C)c(=O)n3C)cc1	·	-24.4%	6.5	·
Cc1ccc(N2C(=O)C(Cl)=C(N3CCN(C)CC3)C2=O)c(C)c1	-6.2%	?	-10.9	?
Nc1ncnc2c1ncn2[C@@H]1O[C@H](CNC(=O)[C@@H](N)Cc2ccccc2)[C@@H](O)[C@H]1O	2.2%	-4.8%	5.4	39.8
Nc1ccc2oc(Cc3ccc(Cl)cc3)nc2c1	·	?	6.0	·
CCCCOc1cccc(C(=O)N(Cc2sccc2C)C2CCS(=O)(=O)C2)c1 (configuration not stated)	·	21.4%	1.7	·
O=C(c1ccc2c(c1)CCC2)N1CCN(Cc2ccccc2)CC1	·	·	-7.1	-61.1*
OCCNCCOCCOc1ccccc1-c1ccccc1	2.3%	-11.5%	-3.8	-16.3
COc1ccccc1/C=C/CN1CCN(Cc2ccc(F)cc2)C(CCO)C1 (configuration not stated)	-3.1%	-12.2%	-43.4	-82.3*
COc1cc(OC)cc(-c2c(-c3cccs3)c3cc(-c4ccn[nH]4)ccc3n2C)c1	3.5%	-13.6%	37.2*	32.3
Cn1nnnc1Sc1ncnc2scc(-c3ccccc3Cl)c12	10µM*	-0.5%	·	·
Cc1c(C(=O)N2CCC(c3nc4ccccc4s3)CC2)oc2ccc(Cl)cc12	·	0.0%	-4.7	·
O=C(Nc1ncccn1)c1ccc([N+](=O)[O-])o1	-13.2%	-4.2%	3.7	-8.4
Cc1ccc(-n2nnc(-c3nsc(NC(=O)c4ccccc4)n3)c2C)cc1	·	-20.5%	-2.4	·
COc1ccc(Nc2cc(C)c3cc(NC(=O)COc4cccc(C)c4)ccc3n2)cc1	·	10.7%	28.5	·
Cc1ccc(/C=C/C(=O)c2ccc([N+](=O)[O-])o2)cc1	?	-30.2%	-16.1	-62.4*
O=C1/C(=C/c2ccccc2)CCc2ccc(Cl)nc21	-9.3%	?	-26.0	-73.0*
c1ccc(N2CCN(c3ncnc4scc(-c5cccs5)c34)CC2)cc1	·	8.8%	50.5*	38.9
